Experimental data taken from PubChem BioAssay AID1159580 (chemical genetic matrix, 2015).
Hit rate of the full screen: of about 5,500 compounds, about 2,000 (36%) were called active. Not shown: some 18% with an inconclusive outcome. Rule as the data show it: active = normalized growth mostly below about 0.91 (no sharp cut-off); inconclusive = no clear call, values can overlap the other calls; inactive = mostly above about 0.92. The list shows a part of the results.

Assay: chemical genetic growth profiling, strain panel (AID 1159580);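 also: tested at 20 µM; growth read once vehicle control cultures reached saturation at 30 °C; 1 = growth at the plate median or of vehicle wells; lower values mean less growth of the strain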
Settings: growth OD

Measured: normalized growth

O=C(O)c1ccccc1O
inactive: S. cerevisiae deletion strains, locus YJR066W, strain TOR1, active compounds read low 0.951 | S. cerevisiae deletion strains, locus YJR075W, strain HOC1, active compounds read low 1.01 | S. cerevisiae deletion strains, locus YKL009W, strain mrt4, active compounds read low 1.05 | S. cerevisiae deletion strains, locus YKL068W, active compounds read low 0.982 | S. cerevisiae deletion strains, locus YKL085W, strain MDH1 (second series), active compounds read low 0.989 | S. cerevisiae deletion strains, locus YKL085W, strain MDH1, active compounds read low 0.989 | S. cerevisiae deletion strains, locus YKL160W, strain elf1, active compounds read low 0.971 | S. cerevisiae deletion strains, locus YKL190W, strain CNB1, active compounds read low 0.998 | S. cerevisiae deletion strains, locus YKR001C, strain vps1, active compounds read low 1.02 | S. cerevisiae deletion strains, locus YKR091W, strain srl3, active compounds read low 0.99 | S. cerevisiae deletion strains, locus YLL001W, strain dnm1, active compounds read low 0.97 | S. cerevisiae deletion strains, locus YLL026W, active compounds read low 0.991 | S. cerevisiae deletion strains, locus YLL041C, strain sdh2, active compounds read low 0.99 | S. cerevisiae deletion strains, locus YLR027C, strain aat2, active compounds read low 0.997 | S. cerevisiae deletion strains, locus YLR039C, strain RIC1, active compounds read low 0.978 | S. cerevisiae deletion strains, locus YLR058C, strain SHM2, active compounds read low 0.994 | S. cerevisiae deletion strains, locus YLR102C, strain apc9, active compounds read low 1.01 | S. cerevisiae deletion strains, locus YLR113W, strain HOG1, active compounds read low 0.987 | S. cerevisiae deletion strains, locus YLR221C, strain rsa3, active compounds read low 1 | S. cerevisiae deletion strains, locus YLR258W, strain gsy2, active compounds read low 0.979 | S. cerevisiae deletion strains, locus YLR262C, strain YPT6 (second series), active compounds read low 0.957 | S. cerevisiae deletion strains, locus YLR262C, strain YPT6, active compounds read low 0.973 | S. cerevisiae deletion strains, locus YLR268W, strain sec22, active compounds read low 1.04 | S. cerevisiae deletion strains, locus YLR320W, strain mms22, active compounds read low 1.03 | S. cerevisiae deletion strains, locus YLR330W, strain CHS5, active compounds read low 1 | S. cerevisiae deletion strains, locus YLR342W, strain FKS1 (second series), active compounds read low 1.01 | S. cerevisiae deletion strains, locus YLR342W, strain FKS1, active compounds read low 0.975 | S. cerevisiae deletion strains, locus YLR357W, strain rsc2, active compounds read low 0.956 | S. cerevisiae deletion strains, locus YLR370C, strain arc18, active compounds read low 0.988 | S. cerevisiae deletion strains, locus YLR371W, strain rom2, active compounds read low 1.01 | S. cerevisiae deletion strains, locus YLR384C, strain iki3, active compounds read low 0.96 | S. cerevisiae deletion strains, locus YLR418C, strain cdc73, active compounds read low 1.01 | S. cerevisiae deletion strains, locus YML016C, strain PPZ1, active compounds read low 1 | S. cerevisiae deletion strains, locus YML032C, strain rad52, active compounds read low 1.04 | S. cerevisiae deletion strains, locus YML120C, strain ndi1, active compounds read low 0.985 | S. cerevisiae deletion strains, locus YML124C, strain tub3, active compounds read low 1.01 | S. cerevisiae deletion strains, locus YMR058W, strain fet3, active compounds read low 0.998 | S. cerevisiae deletion strains, locus YMR078C, strain ctf18, active compounds read low 1.02 | S. cerevisiae deletion strains, locus YMR125W, strain sto1, active compounds read low 0.923 | S. cerevisiae deletion strains, locus YMR129W, active compounds read low 0.971 | S. cerevisiae deletion strains, locus YMR205C, strain PFK2, active compounds read low 0.985 | S. cerevisiae deletion strains, locus YMR223W, strain ubp8, active compounds read low 1.02 | S. cerevisiae deletion strains, locus YMR231W, strain pep5, active compounds read low 0.976 | S. cerevisiae deletion strains, locus YMR307W, strain GAS1, active compounds read low 0.965 | S. cerevisiae deletion strains, locus YNL067W, strain RPL9B, active compounds read low 0.998 | S. cerevisiae deletion strains, locus YNL071W, strain lat1, active compounds read low 0.986 | S. cerevisiae deletion strains, locus YNL153C, strain GIM3, active compounds read low 1.01 | S. cerevisiae deletion strains, locus YNL183C, strain NPR1, active compounds read low 0.951 | S. cerevisiae deletion strains, locus YNL209W, strain ssb2, active compounds read low 0.968 | S. cerevisiae deletion strains, locus YNL233W, strain BNI4, active compounds read low 1 | S. cerevisiae deletion strains, locus YNL248C, strain rpa49, active compounds read low 0.958 | S. cerevisiae deletion strains, locus YNL250W, strain rad50, active compounds read low 1 | S. cerevisiae deletion strains, locus YNL271C, strain bni1, active compounds read low 0.995 | S. cerevisiae deletion strains, locus YNL298W, strain CLA4, active compounds read low 1.02 | S. cerevisiae deletion strains, locus YNL307C, strain MCK1, active compounds read low 1.02 | S. cerevisiae deletion strains, locus YNL322C, strain KRE1 (second series), active compounds read low 0.974 | S. cerevisiae deletion strains, locus YNR049C, strain mso1, active compounds read low 0.979 | S. cerevisiae deletion strains, locus YNR052C, strain pop2, active compounds read low 1.02 | S. cerevisiae deletion strains, locus YOL006C, strain TOP1, active compounds read low 1.09 | S. cerevisiae deletion strains, locus YOL012C, strain htz1 1.01 | S. cerevisiae deletion strains, locus YOL147C, strain pex11, active compounds read low 1.01 | S. cerevisiae deletion strains, locus YOR001W, strain rrp6, active compounds read low 0.982 | S. cerevisiae deletion strains, locus YOR061W, strain CKA2, active compounds read low 0.999 | S. cerevisiae deletion strains, locus YOR069W, strain VPS5, active compounds read low 0.993 | S. cerevisiae deletion strains, locus YOR070C, strain gyp1, active compounds read low 0.982 | S. cerevisiae deletion strains, locus YOR080W, strain dia2, active compounds read low 0.983 | S. cerevisiae deletion strains, locus YOR083W, strain WHI5, active compounds read low 0.988 | S. cerevisiae deletion strains, locus YOR106W, strain vam3, active compounds read low 0.952 | S. cerevisiae deletion strains, locus YOR136W, strain idh2, active compounds read low 1.02 | S. cerevisiae deletion strains, locus YOR144C, strain elg1, active compounds read low 1.01 | S. cerevisiae deletion strains, locus YOR184W, strain ser1, active compounds read low 1.02 | S. cerevisiae deletion strains, locus YOR231W, strain MKK1, active compounds read low 0.98 | S. cerevisiae deletion strains, locus YOR265W, strain rbl2, active compounds read low 0.976 | S. cerevisiae deletion strains, locus YOR270C, strain vph1, active compounds read low 0.944 | S. cerevisiae deletion strains, locus YOR290C, strain snf2, active compounds read low 1 | S. cerevisiae deletion strains, locus YOR316C, strain cot1, active compounds read low 1.02 | S. cerevisiae deletion strains, locus YPL051W, strain arl3, active compounds read low 0.986 | S. cerevisiae deletion strains, locus YPL078C, strain atp4, active compounds read low 0.961 | S. cerevisiae deletion strains, locus YPL106C, strain sse1, active compounds read low 0.954 | S. cerevisiae deletion strains, locus YPL240C, strain hsp82, active compounds read low 0.976 | S. cerevisiae deletion strains, locus YPL256C, strain CLN2, active compounds read low 1.05 | S. cerevisiae deletion strains, locus YPR119W, strain clb2, active compounds read low 1.01 | S. cerevisiae deletion strains, locus YPR141C, strain kar3, active compounds read low 0.994 | S. cerevisiae deletion strains, locus YPR163C, strain tif3, active compounds read low 1.01 | S. cerevisiae deletion strains, locus YPR167C, strain met16, active compounds read low 1.01 | S. cerevisiae deletion strains, strain wtn01, active compounds read low 1.01 | S. cerevisiae strains, strain wild type, active compounds read low 0.999
